# Laboratory results reported in ChEMBL document CHEMBL1961873, “Compounds: GSK PKIS; Assays: Nanosyn kinase panel” (2012).
# Columns and labels:
# [1] = target: Tyrosine-protein kinase SYK (Homo sapiens) (UniProt P43405); conditions: at 1 µM
# [2] = target: T1, Tyrosine-protein kinase Tec (Homo sapiens) (UniProt P42680); conditions: at 0.1 µM
# T1 sequence (whole entry): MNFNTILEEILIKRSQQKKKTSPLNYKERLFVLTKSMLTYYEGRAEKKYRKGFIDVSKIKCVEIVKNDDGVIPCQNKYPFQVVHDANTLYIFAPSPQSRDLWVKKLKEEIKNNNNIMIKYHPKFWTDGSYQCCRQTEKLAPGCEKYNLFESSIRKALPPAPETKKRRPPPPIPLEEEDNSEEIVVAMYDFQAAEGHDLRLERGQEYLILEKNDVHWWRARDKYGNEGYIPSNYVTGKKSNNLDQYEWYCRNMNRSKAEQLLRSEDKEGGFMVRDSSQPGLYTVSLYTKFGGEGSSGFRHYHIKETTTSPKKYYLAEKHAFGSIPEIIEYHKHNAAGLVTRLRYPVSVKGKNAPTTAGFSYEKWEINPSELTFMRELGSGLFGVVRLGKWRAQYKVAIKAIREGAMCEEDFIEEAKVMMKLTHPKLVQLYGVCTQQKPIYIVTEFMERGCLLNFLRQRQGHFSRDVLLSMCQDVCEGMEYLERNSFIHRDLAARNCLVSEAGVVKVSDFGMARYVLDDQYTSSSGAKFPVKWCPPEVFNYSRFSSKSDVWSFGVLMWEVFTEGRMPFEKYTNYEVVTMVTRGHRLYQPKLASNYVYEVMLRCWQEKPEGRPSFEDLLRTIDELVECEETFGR
# [3] = target: T1, Tyrosine-protein kinase Tec (Homo sapiens); conditions: at 1 µM
# [4] = target: Angiopoietin-1 receptor (Homo sapiens) (UniProt Q02763); conditions: at 0.1 µM
# [5] = target: Angiopoietin-1 receptor (Homo sapiens) (UniProt Q02763); conditions: at 1 µM
# [6] = target: T2, Non-receptor tyrosine-protein kinase TNK1 (Homo sapiens) (UniProt Q13470); conditions: at 0.1 µM
# T2 sequence (whole entry): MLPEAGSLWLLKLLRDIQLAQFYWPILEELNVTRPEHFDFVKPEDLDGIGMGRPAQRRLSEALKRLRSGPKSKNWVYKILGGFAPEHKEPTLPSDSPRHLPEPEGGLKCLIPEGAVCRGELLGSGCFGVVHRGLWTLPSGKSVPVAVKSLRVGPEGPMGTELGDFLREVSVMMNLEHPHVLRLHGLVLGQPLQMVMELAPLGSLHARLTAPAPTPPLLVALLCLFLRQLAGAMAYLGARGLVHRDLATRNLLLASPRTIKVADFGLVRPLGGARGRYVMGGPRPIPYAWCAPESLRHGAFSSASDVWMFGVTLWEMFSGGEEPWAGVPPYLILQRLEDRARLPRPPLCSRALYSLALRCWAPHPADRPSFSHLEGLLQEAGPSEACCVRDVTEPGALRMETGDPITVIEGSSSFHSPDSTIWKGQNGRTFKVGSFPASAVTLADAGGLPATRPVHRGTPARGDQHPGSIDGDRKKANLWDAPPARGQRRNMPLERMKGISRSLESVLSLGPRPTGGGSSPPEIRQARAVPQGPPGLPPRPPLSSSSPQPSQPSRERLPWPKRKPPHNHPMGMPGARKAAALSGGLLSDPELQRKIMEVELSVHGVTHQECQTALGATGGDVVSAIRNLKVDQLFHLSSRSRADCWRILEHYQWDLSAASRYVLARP
# [7] = target: T2, Non-receptor tyrosine-protein kinase TNK1 (Homo sapiens); conditions: at 1 µM
# [8] = target: Activated CDC42 kinase 1 (Homo sapiens) (UniProt Q07912); conditions: at 0.1 µM
# Activated CDC42 kinase 1 (Homo sapiens), sequence (Q07912 whole entry, looked up): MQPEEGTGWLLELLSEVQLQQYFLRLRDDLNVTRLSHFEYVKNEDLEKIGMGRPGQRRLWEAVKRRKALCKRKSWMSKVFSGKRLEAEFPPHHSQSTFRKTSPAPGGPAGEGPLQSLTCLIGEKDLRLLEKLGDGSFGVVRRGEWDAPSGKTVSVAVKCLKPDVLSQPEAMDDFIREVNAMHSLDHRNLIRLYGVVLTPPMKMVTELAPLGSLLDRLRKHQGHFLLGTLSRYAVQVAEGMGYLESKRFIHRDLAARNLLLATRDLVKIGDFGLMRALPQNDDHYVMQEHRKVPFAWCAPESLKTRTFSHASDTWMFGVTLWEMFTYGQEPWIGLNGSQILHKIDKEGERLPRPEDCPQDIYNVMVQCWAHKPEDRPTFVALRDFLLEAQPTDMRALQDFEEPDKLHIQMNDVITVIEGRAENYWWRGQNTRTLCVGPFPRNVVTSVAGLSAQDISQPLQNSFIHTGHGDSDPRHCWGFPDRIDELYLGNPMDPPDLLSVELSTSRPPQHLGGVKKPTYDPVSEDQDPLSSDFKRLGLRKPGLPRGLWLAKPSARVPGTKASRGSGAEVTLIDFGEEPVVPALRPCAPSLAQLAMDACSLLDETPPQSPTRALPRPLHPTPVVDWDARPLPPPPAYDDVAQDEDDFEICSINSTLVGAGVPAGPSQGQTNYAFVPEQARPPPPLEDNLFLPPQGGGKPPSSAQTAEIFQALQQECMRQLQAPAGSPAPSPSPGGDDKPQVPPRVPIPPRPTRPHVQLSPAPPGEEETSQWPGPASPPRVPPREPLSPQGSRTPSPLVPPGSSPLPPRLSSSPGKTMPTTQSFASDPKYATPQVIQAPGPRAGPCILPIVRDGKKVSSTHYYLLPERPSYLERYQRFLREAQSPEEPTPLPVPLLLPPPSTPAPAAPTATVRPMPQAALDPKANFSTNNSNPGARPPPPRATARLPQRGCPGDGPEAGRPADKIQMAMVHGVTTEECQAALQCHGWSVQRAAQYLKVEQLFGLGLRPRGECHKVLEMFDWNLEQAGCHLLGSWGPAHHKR
# [9] = target: Activated CDC42 kinase 1 (Homo sapiens) (UniProt Q07912); conditions: at 1 µM
# [10] = target: High affinity nerve growth factor receptor (Homo sapiens) (UniProt P04629); conditions: at 0.1 µM
# High affinity nerve growth factor receptor (Homo sapiens), sequence (P04629 33-796 limits assumed): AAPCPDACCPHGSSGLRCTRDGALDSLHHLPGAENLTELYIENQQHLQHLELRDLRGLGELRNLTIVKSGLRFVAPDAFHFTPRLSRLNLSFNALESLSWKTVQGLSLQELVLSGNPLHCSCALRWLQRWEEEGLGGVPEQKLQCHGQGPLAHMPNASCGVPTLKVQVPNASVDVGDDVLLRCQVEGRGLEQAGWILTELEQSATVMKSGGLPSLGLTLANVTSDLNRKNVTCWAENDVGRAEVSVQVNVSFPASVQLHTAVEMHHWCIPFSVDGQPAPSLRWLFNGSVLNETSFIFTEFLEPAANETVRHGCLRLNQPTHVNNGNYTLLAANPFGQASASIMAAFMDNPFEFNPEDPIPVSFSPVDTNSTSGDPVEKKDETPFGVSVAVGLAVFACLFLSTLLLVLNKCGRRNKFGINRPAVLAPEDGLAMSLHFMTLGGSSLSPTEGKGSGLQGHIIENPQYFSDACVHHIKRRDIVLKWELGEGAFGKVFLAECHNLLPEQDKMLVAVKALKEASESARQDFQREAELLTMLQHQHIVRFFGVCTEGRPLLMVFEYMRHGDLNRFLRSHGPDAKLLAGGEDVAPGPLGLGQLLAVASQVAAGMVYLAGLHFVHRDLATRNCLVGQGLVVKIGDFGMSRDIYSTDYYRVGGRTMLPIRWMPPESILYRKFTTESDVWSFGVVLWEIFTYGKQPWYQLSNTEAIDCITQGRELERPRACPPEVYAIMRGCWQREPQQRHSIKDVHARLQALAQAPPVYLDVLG
# [11] = target: High affinity nerve growth factor receptor (Homo sapiens) (UniProt P04629); conditions: at 1 µM
# [12] = target: BDNF/NT-3 growth factors receptor (Homo sapiens) (UniProt Q16620); conditions: at 0.1 µM
# BDNF/NT-3 growth factors receptor (Homo sapiens), sequence (Q16620 32-822 limits assumed): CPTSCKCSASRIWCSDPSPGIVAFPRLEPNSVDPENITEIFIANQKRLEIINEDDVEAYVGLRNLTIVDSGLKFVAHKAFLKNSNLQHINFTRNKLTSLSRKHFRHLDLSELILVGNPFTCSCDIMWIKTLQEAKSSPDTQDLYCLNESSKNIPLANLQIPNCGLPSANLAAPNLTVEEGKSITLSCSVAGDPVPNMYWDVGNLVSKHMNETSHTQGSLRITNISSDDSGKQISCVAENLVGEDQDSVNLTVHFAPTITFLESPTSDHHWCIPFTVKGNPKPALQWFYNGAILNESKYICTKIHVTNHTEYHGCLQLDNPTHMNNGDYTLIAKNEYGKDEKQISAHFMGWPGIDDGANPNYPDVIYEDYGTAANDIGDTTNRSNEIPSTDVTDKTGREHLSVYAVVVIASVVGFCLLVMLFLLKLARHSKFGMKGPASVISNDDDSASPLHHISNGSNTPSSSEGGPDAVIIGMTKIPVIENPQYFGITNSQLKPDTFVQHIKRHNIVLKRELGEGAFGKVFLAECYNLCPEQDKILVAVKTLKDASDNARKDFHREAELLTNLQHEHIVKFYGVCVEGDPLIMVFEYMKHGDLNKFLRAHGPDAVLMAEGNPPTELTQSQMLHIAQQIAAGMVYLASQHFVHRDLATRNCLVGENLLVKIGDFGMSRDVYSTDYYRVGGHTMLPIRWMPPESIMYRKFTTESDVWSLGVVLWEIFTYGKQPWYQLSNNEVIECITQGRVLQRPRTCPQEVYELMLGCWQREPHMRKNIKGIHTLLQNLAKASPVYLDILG
# [13] = target: BDNF/NT-3 growth factors receptor (Homo sapiens) (UniProt Q16620); conditions: at 1 µM
# [14] = target: NT-3 growth factor receptor (Homo sapiens) (UniProt Q16288); conditions: at 0.1 µM
# NT-3 growth factor receptor (Homo sapiens), sequence (Q16288 32-839 limits assumed): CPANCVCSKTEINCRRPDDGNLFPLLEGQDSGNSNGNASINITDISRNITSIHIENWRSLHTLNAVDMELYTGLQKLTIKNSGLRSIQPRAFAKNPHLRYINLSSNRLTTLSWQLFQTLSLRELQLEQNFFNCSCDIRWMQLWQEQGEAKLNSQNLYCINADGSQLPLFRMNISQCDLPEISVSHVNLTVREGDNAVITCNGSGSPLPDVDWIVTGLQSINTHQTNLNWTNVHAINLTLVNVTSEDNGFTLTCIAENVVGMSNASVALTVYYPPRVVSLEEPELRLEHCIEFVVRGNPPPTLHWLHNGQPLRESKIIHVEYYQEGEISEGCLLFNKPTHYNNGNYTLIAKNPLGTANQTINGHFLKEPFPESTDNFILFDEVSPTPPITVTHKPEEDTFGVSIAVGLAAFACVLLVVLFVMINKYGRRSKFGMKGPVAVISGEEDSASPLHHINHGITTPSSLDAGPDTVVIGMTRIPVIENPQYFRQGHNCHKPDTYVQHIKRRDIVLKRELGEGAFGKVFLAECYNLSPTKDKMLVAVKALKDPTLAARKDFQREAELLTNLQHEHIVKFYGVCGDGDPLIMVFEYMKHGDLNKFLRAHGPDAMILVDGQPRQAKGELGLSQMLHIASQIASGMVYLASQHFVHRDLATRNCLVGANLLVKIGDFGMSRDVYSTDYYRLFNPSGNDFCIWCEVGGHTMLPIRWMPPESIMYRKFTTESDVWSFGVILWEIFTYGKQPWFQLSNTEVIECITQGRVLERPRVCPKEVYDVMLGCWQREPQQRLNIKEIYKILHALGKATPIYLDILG
# [15] = target: NT-3 growth factor receptor (Homo sapiens) (UniProt Q16288); conditions: at 1 µM
# [16] = target: T3, Tyrosine-protein kinase TXK (Homo sapiens) (UniProt P42681); conditions: at 0.1 µM
# T3 sequence (whole entry): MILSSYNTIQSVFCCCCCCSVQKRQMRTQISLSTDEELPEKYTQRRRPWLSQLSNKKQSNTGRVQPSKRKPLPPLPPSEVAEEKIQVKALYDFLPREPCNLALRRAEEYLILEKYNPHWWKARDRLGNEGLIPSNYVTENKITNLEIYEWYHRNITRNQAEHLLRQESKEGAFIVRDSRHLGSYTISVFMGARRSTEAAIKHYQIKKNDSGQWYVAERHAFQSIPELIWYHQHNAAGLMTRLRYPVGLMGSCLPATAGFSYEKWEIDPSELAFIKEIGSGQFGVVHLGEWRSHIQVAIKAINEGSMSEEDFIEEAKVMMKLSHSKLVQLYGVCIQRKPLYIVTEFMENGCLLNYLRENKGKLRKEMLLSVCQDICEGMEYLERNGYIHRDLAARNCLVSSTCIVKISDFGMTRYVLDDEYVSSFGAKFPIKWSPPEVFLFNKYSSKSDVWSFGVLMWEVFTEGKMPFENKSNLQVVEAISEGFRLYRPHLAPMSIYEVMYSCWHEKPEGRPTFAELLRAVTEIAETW
# [17] = target: T3, Tyrosine-protein kinase TXK (Homo sapiens); conditions: at 1 µM
# [18] = target: Non-receptor tyrosine-protein kinase TYK2 (Homo sapiens) (UniProt P29597); conditions: at 0.1 µM;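 note: each value is a mean of the inhibition readings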
# Non-receptor tyrosine-protein kinase TYK2 (Homo sapiens), sequence (P29597 whole entry): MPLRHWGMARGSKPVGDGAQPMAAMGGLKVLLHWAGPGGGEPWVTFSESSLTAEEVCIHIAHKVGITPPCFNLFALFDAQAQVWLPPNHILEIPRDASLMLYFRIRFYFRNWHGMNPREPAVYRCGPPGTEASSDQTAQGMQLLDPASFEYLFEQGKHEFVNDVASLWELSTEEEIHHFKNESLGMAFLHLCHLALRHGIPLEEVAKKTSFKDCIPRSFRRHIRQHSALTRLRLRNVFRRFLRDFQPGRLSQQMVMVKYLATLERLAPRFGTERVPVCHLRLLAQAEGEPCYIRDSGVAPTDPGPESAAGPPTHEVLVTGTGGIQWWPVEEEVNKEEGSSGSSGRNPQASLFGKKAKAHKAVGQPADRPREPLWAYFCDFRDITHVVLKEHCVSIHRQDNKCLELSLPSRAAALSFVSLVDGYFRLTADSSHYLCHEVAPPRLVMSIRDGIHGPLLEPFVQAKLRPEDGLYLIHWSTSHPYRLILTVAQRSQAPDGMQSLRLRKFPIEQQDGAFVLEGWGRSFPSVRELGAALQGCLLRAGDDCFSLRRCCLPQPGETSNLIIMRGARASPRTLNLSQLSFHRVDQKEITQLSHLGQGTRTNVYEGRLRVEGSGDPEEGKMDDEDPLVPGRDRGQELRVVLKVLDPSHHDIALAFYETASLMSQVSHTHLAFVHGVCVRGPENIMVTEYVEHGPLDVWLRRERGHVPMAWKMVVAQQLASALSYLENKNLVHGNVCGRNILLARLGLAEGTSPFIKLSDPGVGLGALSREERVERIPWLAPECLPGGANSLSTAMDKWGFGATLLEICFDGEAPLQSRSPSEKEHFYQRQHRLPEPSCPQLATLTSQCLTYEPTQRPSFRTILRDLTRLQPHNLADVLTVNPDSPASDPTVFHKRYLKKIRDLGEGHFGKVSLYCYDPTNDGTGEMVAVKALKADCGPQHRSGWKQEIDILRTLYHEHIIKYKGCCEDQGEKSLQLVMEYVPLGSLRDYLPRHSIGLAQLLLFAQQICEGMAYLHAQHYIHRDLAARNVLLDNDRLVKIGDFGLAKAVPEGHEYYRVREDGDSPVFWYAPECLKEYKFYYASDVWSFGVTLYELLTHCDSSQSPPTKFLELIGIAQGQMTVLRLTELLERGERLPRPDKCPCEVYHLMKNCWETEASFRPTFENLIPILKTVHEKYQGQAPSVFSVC
# [19] = target: T4, Dual specificity protein kinase TTK (Homo sapiens) (UniProt P33981); conditions: at 1 µM;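 note: reported figures are mean TTK inhibition at 1 µM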
# T4 sequence (whole entry): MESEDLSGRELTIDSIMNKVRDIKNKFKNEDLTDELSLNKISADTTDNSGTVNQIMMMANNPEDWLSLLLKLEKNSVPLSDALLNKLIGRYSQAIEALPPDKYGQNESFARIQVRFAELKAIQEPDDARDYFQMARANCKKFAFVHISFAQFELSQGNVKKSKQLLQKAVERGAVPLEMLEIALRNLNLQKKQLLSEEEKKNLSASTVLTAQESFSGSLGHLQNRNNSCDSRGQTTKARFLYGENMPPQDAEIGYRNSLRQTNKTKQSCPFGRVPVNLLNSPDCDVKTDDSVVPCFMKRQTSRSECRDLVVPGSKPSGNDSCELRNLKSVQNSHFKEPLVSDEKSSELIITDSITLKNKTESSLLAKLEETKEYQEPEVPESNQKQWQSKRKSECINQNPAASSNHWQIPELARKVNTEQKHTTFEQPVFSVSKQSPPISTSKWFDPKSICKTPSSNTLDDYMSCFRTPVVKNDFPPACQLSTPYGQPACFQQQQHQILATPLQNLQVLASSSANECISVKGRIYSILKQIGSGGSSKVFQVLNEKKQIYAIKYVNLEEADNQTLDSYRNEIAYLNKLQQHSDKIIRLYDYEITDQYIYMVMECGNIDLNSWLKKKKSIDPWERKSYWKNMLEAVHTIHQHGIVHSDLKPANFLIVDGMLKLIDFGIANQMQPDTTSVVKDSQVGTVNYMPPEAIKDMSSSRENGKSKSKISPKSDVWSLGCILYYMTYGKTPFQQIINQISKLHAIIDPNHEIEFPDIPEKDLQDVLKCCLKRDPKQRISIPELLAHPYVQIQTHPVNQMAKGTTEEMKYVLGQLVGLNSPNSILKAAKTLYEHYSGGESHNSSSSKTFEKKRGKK
# [20] = target: T5, Aurora kinase A (Homo sapiens) (UniProt O14965); conditions: at 0.1 µM;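 note: each reported value is a mean percent inhibition of Aurora-A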
# T5 sequence (whole entry): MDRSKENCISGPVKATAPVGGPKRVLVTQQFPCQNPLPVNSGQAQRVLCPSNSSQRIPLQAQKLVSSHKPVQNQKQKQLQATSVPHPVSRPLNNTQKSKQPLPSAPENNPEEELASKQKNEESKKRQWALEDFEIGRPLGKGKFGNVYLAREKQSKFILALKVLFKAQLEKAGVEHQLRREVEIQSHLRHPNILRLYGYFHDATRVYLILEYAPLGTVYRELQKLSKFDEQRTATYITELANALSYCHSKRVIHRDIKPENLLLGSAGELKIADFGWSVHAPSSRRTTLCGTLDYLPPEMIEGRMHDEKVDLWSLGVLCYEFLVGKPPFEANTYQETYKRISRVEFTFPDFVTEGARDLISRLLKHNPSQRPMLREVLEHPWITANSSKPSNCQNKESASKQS
SMILES,inhibition [1] [%],inhibition [2] [%],inhibition [3] [%],inhibition [4] [%],inhibition [5] [%],inhibition [6] [%],inhibition [7] [%],inhibition [8] [%],inhibition [9] [%],inhibition [10] [%],inhibition [11] [%],inhibition [12] [%],inhibition [13] [%],inhibition [14] [%],inhibition [15] [%],inhibition [16] [%],inhibition [17] [%],inhibition [18] [%],inhibition [19] [%],inhibition [20] [%]
CCN1CCC(CC(=O)Nc2n[nH]c3nc(-c4cccs4)c(Br)cc23)CC1,0.14,-2,-2.77,9.68,11.1,-7.55,4.72,-0.98,-0.2,-0.5,0.88,-0.35,-1.99,-0.62,0.26,-1.07,-3.55,-2.72,-0.41,-2.72
N#Cc1c(NC(=O)c2cccc3ccccc23)sc2c1CCCC2,2.16,2.31,3.43,2.34,6.02,1.31,-2.02,0.12,0.56,3.35,1.26,2.03,2.36,2.33,2.63,2.34,4.42,-0.41,0.69,2.42
Nc1ncnc2occ(-c3ccc(NC(=O)Nc4cc(C(F)(F)F)cc(C(F)(F)F)c4)cc3)c12,-6.95,3.65,6.33,29.1,77.5,4.85,33.8,1.04,1.13,37.1,94.1,42.3,86.4,39,87.4,1.73,4.45,-8.39,3.75,2.66
CS(=O)(=O)CCNCc1ccc(-c2ccc3ncnc(Nc4ccc(OCc5ccccc5)c(Cl)c4)c3c2)o1,1.51,-0.91,0.89,7.47,9.67,2.4,11.3,-0.1,0.61,2.31,4.84,2.92,2.87,1.98,2.17,1.26,1.47,1.67,6.09,0.56
Nc1ncnc2occ(-c3ccc(NC(=O)Nc4cccc(C(F)(F)F)c4)cc3)c12,–,1.64,5.89,56.4,74.4,7.73,52.8,0.8,1.54,63.9,96.5,59.4,91.1,58.9,88.9,-1.65,5.17,-3.69,18.1,9.27
Cc1nnc(-c2ccc(C)c(-c3ccc(C(=O)Nc4cccc(C#N)c4)cc3)c2)o1,-0.57,4.05,3.86,3.65,5.45,-0.4,5.43,0.82,2,1.28,-1.21,1.33,3.51,-0.42,3.49,3.37,4.78,-1.14,6.46,0.8
COc1cc2c(cc1Nc1nc(N3CCc4ccccc43)c3cc[nH]c3n1)N(C(=O)CN(C)C)CC2,-0.01,2.67,7.6,-0.77,1.37,1.17,12,0.63,1.93,0.79,3.52,-0.87,2.75,-1.19,5.17,4.42,7.54,-1.57,25.1,1.58
CC1=C(C(=O)Nc2ccc3[nH]ncc3c2)C(c2ccc(Cl)c(Cl)c2)CC(=O)N1 (centres undefined),1.43,2.26,6.35,2.31,4.81,-0.39,9.22,0.3,1.41,2.44,0.57,1.67,-0.28,2.34,1.92,1.64,0.6,0.3,7.89,9.43
COc1ccc2cc(-c3c(-c4ccncc4)nc(-c4ccc([S+](C)[O-])cc4)n3C)ccc2c1 (centres undefined),-1.16,4.18,5.59,53.3,83.2,4.52,8.26,0.59,0.47,2.78,1.74,0.67,1.15,0.11,1.86,1.4,4.06,-2.53,7.86,3.45
Cc1cccc(-c2n[nH]cc2-c2ccc3ncccc3n2)n1,-0.38,0.76,1.51,1.2,3.33,-0.63,0.33,-0.11,0.91,-1,-0.2,-0.22,0.79,0.22,-0.92,1.27,2.32,-0.15,3.31,2.76
CNC(=O)c1cncc(/C=C/c2c(Cl)cccc2Cl)c1,1,5.68,23.4,5.91,3.57,8.81,38.8,0.26,11,2.22,6.89,2.99,4.39,2.24,2.7,5.28,22.7,-2.78,18.3,0.59
